About 2,000 (36%) of roughly 5,500 compounds were called active. Not shown: some 18% with an inconclusive outcome. Some of the results follow. Unmarked numbers belong to inactive results. Cut-off read from the data, not from the text of the source: active = normalized growth mostly below about 0.91 (no sharp cut-off); inconclusive = no clear call, values can overlap the other calls; inactive = mostly above about 0.92.
Experiment: chemical genetic growth profiling, strain panel (AID 1159580);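 note: tested at 20 µM; growth read once vehicle control cultures reached saturation at 30 °C; 1 = growth at the plate median or of vehicle wells; lower values mean less growth of the strain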
Conditions: S. cerevisiae deletion strains, growth OD

## CN1/C(=C/C=C/c2ccc3ccccc3[n+]2C)C=Cc2ccccc21
Locus YAR019C, strain CDC15, active compounds read low
  normalized growth: 0.675 (active)
Locus YBL105C, strain PKC1, active compounds read low
  normalized growth: 0.837 (active)
Locus YBR135W, strain CKS1, active compounds read low
  normalized growth: 0.901
Locus YBR136W, strain MEC1, active compounds read low
  normalized growth: 0.893 (active)
Locus YBR160W, strain CDC28, active compounds read low
  normalized growth: 0.919
Locus YDL017W, strain CDC7, active compounds read low
  normalized growth: 0.903 (active)
Locus YDL028C, strain MPS1, active compounds read low
  normalized growth: 0.928
Locus YDL101C, strain DUN1, active compounds read low
  normalized growth: 0.362 (active)
Locus YDL108W, strain KIN28, active compounds read low
  normalized growth: 0.912
Locus YDL132W, strain cdc53, active compounds read low
  normalized growth: 0.653 (active)
Locus YDL214C, strain PRR2, active compounds read low
  normalized growth: 0.185 (active)
Locus YDR052C, strain DBF4, active compounds read low
  normalized growth: 0.889 (active)
Locus YDR054C, strain cdc34, active compounds read low
  normalized growth: 0.581 (active)
Locus YDR226W, strain ADK1, active compounds read low
  normalized growth: 0.961
Locus YDR477W, strain SNF1, active compounds read low
  normalized growth: 0.226 (active)
Locus YER123W, strain YCK3, active compounds read low
  normalized growth: 0.204 (active)
Locus YER133W, strain GLC7, active compounds read low
  normalized growth: 0.18 (active)
Locus YFL009W, strain cdc4, active compounds read low
  normalized growth: 0.684 (active)
Locus YFL029C, strain CAK1, active compounds read low
  normalized growth: 0.603 (active)
Locus YFR003C, strain YPI1, active compounds read low
  normalized growth: 0.883 (active)
Locus YFR019W, strain FAB1, active compounds read low
  normalized growth: 0.217 (active)
Locus YFR028C, strain CDC14, active compounds read low
  normalized growth: 0.885 (active)
Locus YGR040W, strain KSS1, active compounds read low
  normalized growth: 0.215 (active)
Locus YGR052W, strain FMP48, active compounds read low
  normalized growth: 0.212 (active)
Locus YGR092W, strain DBF2, active compounds read low
  normalized growth: 0.148 (active)
Locus YHR030C, strain SLT2, active compounds read low
  normalized growth: 0.177 (active)
Locus YHR079C, strain IRE1, active compounds read low
  normalized growth: 0.182 (active)
Locus YHR082C, strain KSP1, active compounds read low
  normalized growth: 0.224 (active)
Locus YHR205W, strain SCH9, active compounds read low
  normalized growth: 0.132 (active)
Locus YIL147C, strain SLN1, active compounds read low
  normalized growth: 0.905
Locus YJL095W, strain BCK1, active compounds read low
  normalized growth: 0.208 (active)
Locus YJL157C, strain FAR1, active compounds read low
  normalized growth: 0.174 (active)
Locus YJR016C, strain ILV3, active compounds read low
  normalized growth: 0.828 (active)
Locus YJR066W, strain TOR1 (second series), active compounds read low
  normalized growth: 0.196 (active)
Locus YJR066W, strain TOR1, active compounds read low
  normalized growth: 0.197 (active)
Locus YKL048C, strain ELM1, active compounds read low
  normalized growth: 0.291 (active)
Locus YKL067W, strain YNK1, active compounds read low
  normalized growth: 0.162 (active)
Locus YKL101W, strain HSL1, active compounds read low
  normalized growth: 0.199 (active)
Locus YKL193C, strain SDS22, active compounds read low
  normalized growth: 0.655 (active)
Locus YKL203C, strain TOR2, active compounds read low
  normalized growth: 0.209 (active)
Locus YLR113W, strain HOG1, active compounds read low
  normalized growth: 0.29 (active)
Locus YLR133W, strain CKI1, active compounds read low
  normalized growth: 0.341 (active)
Locus YLR403W, strain SFP1, active compounds read low
  normalized growth: 0.0454 (active)
Locus YML070W, strain DAK1, active compounds read low
  normalized growth: 0.209 (active)
Locus YMR001C, strain CDC5, active compounds read low
  normalized growth: 0.816 (active)
Locus YMR205C, strain PFK2 (second series), active compounds read low
  normalized growth: 0.325 (active)
Locus YNL006W, strain LST8, active compounds read low
  normalized growth: 0.793 (active)
Locus YNL020C, strain ARK1, active compounds read low
  normalized growth: 0.243 (active)
Locus YNL161W, strain CBK1, active compounds read low
  normalized growth: 0.658 (active)
Locus YNL183C, strain NPR1, active compounds read low
  normalized growth: 0.197 (active)
Locus YNL207W, strain RIO2, active compounds read low
  normalized growth: 0.528 (active)
Locus YNL222W, strain SSU72, active compounds read low
  normalized growth: 0.708 (active)
Locus YNL307C, strain MCK1 (second series), active compounds read low
  normalized growth: 0.189 (active)
Locus YOL136C, strain PFK27, active compounds read low
  normalized growth: 0.188 (active)
Locus YOR061W, strain CKA2, active compounds read low
  normalized growth: 0.181 (active)
Locus YOR119C, strain RIO1, active compounds read low
  normalized growth: 0.221 (active)
Locus YOR231W, strain MKK1, active compounds read low
  normalized growth: 0.198 (active)
Locus YOR329C, strain SCD5, active compounds read low
  normalized growth: 0.702 (active)
Locus YPL031C, strain PHO85, active compounds read low
  normalized growth: 0.198 (active)
Locus YPL153C, strain RAD53, active compounds read low
  normalized growth: 0.178 (active)
Locus YPL204W, strain HRR25, active compounds read low
  normalized growth: 0.177 (active)
Locus YPL209C, strain IPL1, active compounds read low
  normalized growth: 0.748 (active)
Locus YPL256C, strain CLN2, active compounds read low
  normalized growth: 0.25 (active)
Locus YPR025C, strain CCL1, active compounds read low
  normalized growth: 0.821 (active)
Locus YPR106W, strain ISR1, active compounds read low
  normalized growth: 0.929
Locus YPR111W, strain DBF20, active compounds read low
  normalized growth: 0.902
Strain NNK1, active compounds read low
  normalized growth: 0.536 (active)
Strain TSCII, active compounds read low
  normalized growth: 0.604 (active)

Reference: PubChem BioAssay AID1159580 (chemical genetic matrix, 2015)
